According to PubChem BioAssay (NCATS):
Records with an inconclusive call do not appear. Values without a mark were called inactive. Calls of active or inactive are those of the source. Calls come from the whole dose curve; as a rule, active = well fitted cell-killing curve with a large enough effect; inconclusive = small, poorly fitted or top-dose-only effect, or effect the other way; inactive = flat fitted curve, though single readings scatter.

Experiment: S16 Schwann cell viability assay (CellTiter-Glo assay) (AID 624031); note: nearly all actives have a fitted effect of over 70% in size;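 for activity change, negative = cytotoxicity: cellular ATP luminescence as a viability measure; plate controls were DMSO-treated cells for no effect and cell-free wells for full effect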
Conditions: S16 rat Schwann cells viability, 24 h; series mostly up to 57.5 µM; activity change, negative = cytotoxicity: at the top concentration
How it was run: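 Native S16 rat Schwann cells in DMEM/10% FBS without phenol red were incubated overnight, then exposed to compounds for 24 h at 37 °C/5% CO2. Viability was read as ATP luminescence (CellTiter-Glo), normalized to no-cell wells and DMSO (0%).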
Potency is the fitted concentration of half-maximal effect.

SMILES | activity change, negative = cytotoxicity [%] | Potency
CCCCCCCCCCCCCCCCCCCCCC(=O)Nc1ccn([C@@H]2O[C@H](CO)[C@@H](O)[C@@H]2O)c(=O)n1 | -8.45 | –
Cc1cccc(C)c1NC(=O)NC1=CCCN1C | 0 | –
Cc1ccc(C(C)(C)c2ccc(C)cc2)cc1 | 13.5 | –
CCOc1ccc(S(=O)(=O)O)c2cccnc12 | 8.65 | –
O=C(O)CCC/C=C\C[C@@H]1[C@@H](/C=C/[C@@H](O)COc2cccc(Cl)c2)[C@H](O)C[C@@H]1O | 3.18 | –
FC(F)(F)COCC(F)(F)F | -4 | –
Cc1nc(NS(=O)(=O)c2ccc(N)cc2)nc(C)c1Br | -25.2 | –
C=CCCCCCCCCC(=O)OC | 0.869 | –
O=C1c2ccccc2CN2C(=O)c3ccccc3CN12 | -1.51 | –
O=C(O)c1ccc(OCCn2ccnc2)cc1 | 4.19 | –
c1ccc(-n2cnnn2)cc1 | -0.758 | –
COC(=O)CCC[N+](C)(C)C | -1.98 | –
CC[C@H]1OC(=O)[C@H](C)[C@@H](O[C@H]2C[C@@](C)(OC)[C@@H](O)[C@H](C)O2)C(C)[C@@H](O[C@@H]2O[C@H](C)C[C@H](N(C)C)[C@@H]2O)[C@](C)(OC)C[C@@H](C)C(=O)[C@H](C)[C@@H](O)[C@]1(C)O (some centres not stated) | -15.5 | –
CC(C)(C)CC(C)(C)c1cc(Cc2cc(C(C)(C)CC(C)(C)C)cc(-n3nc4ccccc4n3)c2O)c(O)c(-n2nc3ccccc3n2)c1 | -0.228 | –
C[Se]CC[C@H](N)C(=O)O | -0.0929 | –
CCOC(=O)c1c[nH]c2cc(OCC(C)C)c(OCC(C)C)cc2c1=O | -3.64 | –
S=C=Nc1ccc(N=C=S)cc1 | -19.8 | –
Nc1nc(=O)n([C@@H]2CS[C@H](CO)O2)cc1F | -4.08 | –
CCCC(=O)O | -22.5 | –

SMILES | activity change, negative = cytotoxicity [%] | Potency
Cc1cc(=O)c(C(=O)N[C@@H](C(=O)N[C@@H]2C(=O)N3C(C(=O)O)=C(CSc4nnnn4C)CS[C@H]23)c2ccc(O)cc2)c[nH]1 | -10.7 | –
CC(=O)[O][Al][O]C(C)=O | 11.6 | –
N=C(N)n1cccn1 | 2.85 | –
CC(=O)Nc1ccc(NC(=S)NC(=O)c2ccc(C(C)(C)C)cc2)cc1 | -19.6 | –
Cc1cc(C(=O)NCCc2ccc(S(=O)(=O)NC(=O)NN3CCCCCC3)cc2)no1 | 0 | –
CS(=O)(=O)OCC(O)C(O)COS(C)(=O)=O (configuration not stated) | -19.5 | –
CN=C1C=CC(=C(c2ccc(N(C)C)cc2)c2ccc(N(C)C)cc2)C=C1 | – | 10.2 µM (active)
CC(C)(COP(=O)(O)OP(=O)(O)OC[C@H]1O[C@@H](n2cnc3c(N)ncnc32)[C@H](O)[C@@H]1OP(=O)(O)O)C(O)C(=O)NCCC(=O)NCCS (some centres not stated) | -6.16 | –
O=C(Nc1ccc(O)cc1)c1ccccc1O | -0.776 | –
O=P(O)(O)OC[C@H](O)CO | 9.55 | –
COc1ccc(/C=N/NC(=O)c2ccncc2)c(C(=O)O)c1OC | 9.09 | –
CNC(=O)[C@H](Cc1c[nH]c2ccccc12)NC(=O)[C@@H](CC(=O)NO)CC(C)C | -10.1 | –
CCCCCCOC(=O)c1cccnc1 | 1.44 | –
CC(C)c1nc(N(C)S(C)(=O)=O)nc(-c2ccc(F)cc2)c1/C=C/C(O)CC(O)CC(=O)O (configuration not stated) | -27.9 | –
CCCc1nc(C(C)(C)O)c(C(=O)OCc2oc(=O)oc2C)n1Cc1ccc(-c2ccccc2-c2nn[nH]n2)cc1 | -10.9 | –
C[C@H](N)C(=O)N[C@@H](C)P(=O)(O)O | -1.6 | –
CCC(O)c1ccccc1 (configuration not stated) | -0.0469 | –
CCCCC[C@H](O)/C=C/[C@@H]1[C@H]2C/C(=C/CCCC(=O)O)O[C@H]2C[C@H]1O | 12.3 | –
